Reference: the supplement of paper PMC6555819

Assays:
Assay in all cases: PBM binding z-score (relative to random genomic background probes); higher = stronger binding; sequences stand for … in GC…GCGATTGACAGCGTAGAATGAAGG
[1] = system: RARb homodimer (NR concentration 270 nM)
Method in brief: (§1)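 Scanned fluorescence from custom Agilent 4×180K protein-binding microarrays was regression-normalized. Binding z-scores use random background probes as reference. Ligand-free nuclear receptor dimers were incubated on the arrays for 1 h and detected with antibodies against each partner (one per run).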

[2] = system: RARg:RXRa (NR concentration 270 nM, RXRa partner concentration 90 nM)
Method in brief: as §1

[3] = system: RARg homodimer (NR concentration 270 nM)
Method in brief: as §1

[4] = system: RXRa DBDmut IVT, anti-RXR (DBD mutation: RXRa K156A/R161A, NR concentration 90 nM)
Method in brief: as §1

[5] = system: RXRa homodimer (NR concentration 180 nM)
Method in brief: as §1

[6] = system: THRa:RXRa (NR concentration 90 nM, RXRa partner concentration 90 nM)
Method in brief: as §1

[7] = system: THRa homodimer (NR concentration 90 nM)
Method in brief: as §1

[8] = system: VDR:RXRa (NR concentration 270 nM, RXRa partner concentration 90 nM)
Method in brief: as §1

[9] = system: VDR homodimer (NR concentration 270 nM)
Method in brief: as §1

Sequence | PBM binding z-score [1] | PBM binding z-score [2] | PBM binding z-score [3] | PBM binding z-score [4] | PBM binding z-score [5] | PBM binding z-score [6] | PBM binding z-score [7] | PBM binding z-score [8] | PBM binding z-score [9]
GGAACGAGGGCAAAGATGATAGCATCTGTCGACG | 0.55 | 1.1 | 1.59 | 2.33 | 1.02 | 0.506 | -0.734 | 0.573 | 0.578
AATACAGGGTCACAAGGCCAGAGTAGGTACGAAT | 3.8 | 6.03 | 5.53 | 3.06 | 6.78 | 3.86 | 1.78 | 4.82 | 2.64
GCGAGCAGGCCATTTGGGTCACTCAATGACGGGC | 1.96 | 1.09 | 1.37 | 0.115 | 0.824 | 1.85 | 0.687 | 0.881 | 0.921
CCAGACAGCTGAAAGGTAACTCAGTCTGGTACGC | -0.175 | -0.0986 | -0.184 | 0.0606 | 0.212 | 0.0566 | -0.51 | -0.0821 | -0.0523
TCGTGTAGATCAACAGGAGGTTAAGAAAGATCGA | 0.472 | 0.729 | 0.231 | -0.0769 | 0.672 | 0.819 | -0.773 | 0.314 | -0.463
ATCTCTACGTAAGACTCAGTTCAGTGAAGAACGC | 0.71 | 0.107 | 0.393 | 0.74 | 0.286 | 0.601 | 0.378 | 0.645 | 1.45
CCGACTGGGGCATAAGGTTCCCATAAGCCAGCCC | -0.217 | -0.0298 | -0.0621 | -0.59 | -0.271 | -0.0053 | -0.165 | -0.0761 | -0.209
TCTTGTAGATCAAAAGGAGGTTAAGAAAGATCGA | 0.201 | 0.79 | 0.0979 | 0.622 | 1.17 | 1.09 | -0.613 | 0.807 | 0.16
CGAACTAGGTCATCCAGGACAATGAATACATTGA | 2.68 | 3.81 | 4.59 | 2.36 | 2.73 | 3.81 | 2.22 | 4.99 | 2.27
GATACAGGGTCAAAGCCAGAGTACGCGTATTGAT | 2.86 | 5.42 | 4.41 | 3.04 | 5.84 | 3.25 | 0.312 | 4.5 | 2.99
TCATATAGGTAAACGCTAGGTGAAAGTCCGATCT | 0.416 | 0.628 | 0.523 | 1.63 | 0.944 | 1.52 | 0.385 | 1.03 | 0.251
AGAATGAGGTAATACGTAGATCAGGGAAGAAAGT | -0.0706 | 0.35 | 0.314 | -0.0157 | 0.428 | 1.39 | 0.304 | -0.148 | -0.472
GCATATAGGTAATACAAGGTGAAGGTCCGATTGT | 1.04 | 0.61 | 0.653 | 0.103 | 0.694 | 4.08 | 1.09 | 0.155 | -0.214
TCTATTAGTTGATTAGGGCAGCCGAAACAGCGGA | 0.418 | 0.585 | 0.628 | 1.14 | 0.439 | 0.393 | 0.285 | 0.607 | 0.654
ATCTCTAGGTAAGAATCAGTTCAGTGAAGAACGC | 0.542 | 0.529 | 0.6 | 0.634 | 0.2 | 0.888 | 0.68 | 0.845 | 1.52
TAGTCTAGGTCATGGGCCAGTATACCACGCGAAC | 3.09 | 4.03 | 4.4 | 0.663 | 3.44 | 3.3 | 2.25 | 2.13 | 0.773
TCTTGTAGATCAATAGAGGTTAAGTAAGTGCGCT | 1.37 | 0.902 | 0.6 | 0.824 | 1.49 | 3.1 | -0.295 | 2.65 | 0.563
ATCTCTAGGTAACCAAGTTCAGTCAATGCCGAAC | 2 | 1.22 | 1.21 | 1.27 | 0.744 | 1.86 | 1.06 | 4.36 | 3.43
GCTGCTGGGTCAGGTTGGTCAGCTAACGGGTACG | 2.57 | 1.94 | 2.78 | -0.0156 | 0.839 | 1.21 | 0.312 | 0.554 | 0.573
GATACAGGGTCAAGGCCAGCGTACGCGTATTGAT | 3.63 | 5.27 | 4.55 | 2.14 | 5.61 | 3.53 | 1.43 | 3.89 | 1.31
CCGACAGGGGCATAAGGTTACCATAAGCCAGCCC | 2.13 | 2.36 | 1.62 | 0.428 | 2.01 | 2.43 | 1.43 | 1.1 | 0.293
TCTTGTAAATCAATAGAGGTTAAGAAAGTGCGCT | 1.42 | 0.907 | 0.577 | 1.23 | 1.46 | 1.56 | 0.0458 | 1.98 | 0.639
CCTTACGGGTCAAGGTCATAGCACGGGTGGTACG | 4.87 | 6.23 | 6.45 | 2.02 | 7.01 | 4.18 | 3.42 | 5.14 | 3.71
CCACACAGGTGAAAGGTAACTCAGTCTGGTACGC | 1.05 | 1.5 | 0.76 | 0.262 | 2.32 | 1.06 | 0.165 | 1.05 | -0.208
AGAATGAGGTTATATGTAGATCAGGGAAGAAAGT | 1.34 | 1.69 | 1.09 | 1.74 | 2.1 | 2.44 | 1.22 | 1.43 | 1.24
TGAATGAGGTTAAAGATCGGGGAACGTGGCGTCG | 0.987 | 2.41 | 1.24 | 1.35 | 3.31 | 2.55 | 0.447 | 1.61 | 0.818
